# “And” between values parts separate entries of the source, which are not always exact repeats. Equal entries are not always repeated. A structure can be active in one record and inactive in another. The source made the active and inactive calls.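 The calls were made as follows, unless noted: active = inhibition at or above 50% relative to wild type and mutant plate controls; inactive = inhibition below 50%.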
# Key:
# [1] = inhibitors of TNFa-induced NFkB p65 translocation, primary screen, imaging, HUVEC, MLSMR starter and 10KST1 sets (AID 438;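 active = inhibition above 20% together with a positive visual image hit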;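 also: compound added about 3h40 before a 20 min TNFalpha stimulation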;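 as to inhibition: signal is the nuclear over cytoplasmic p65 intensity ratio per well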); conditions: HUVEC TNFa-induced p65 nuclear translocation; cell count: measured here: nuclei count (cytotoxicity indicator), at 2.08 µM; inhibition: at 2 µM, stronger effect = higher value, 0% TNFa-plus-vehicle, 100% no-TNFa wells
# [2] = reduction of polyQ htt aggregates in cells – imaging, exon1htt(103Q)mCFP cells, high-content imaging, primary screen (AID 483;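 active = visual image review flags a hit and inhibition of aggregation exceeds 20%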;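 also: compound exposure lasted 3 days before fixation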;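 as to nuclei count: percent of the per-plate median nuclei count of sample wells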); conditions: exon1htt(103Q)mCFP cell line, aggregate imaging, at 2 µM; inhibition of aggregation: stronger effect = higher value; nuclei count: measured here: cell count, toxicity
# [3] = endothelial E-selectin expression blockers – imaging, HUVEC, immunofluorescence, MLSMR starter and 10KST1 sets, primary screen (AID 487;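 active = visually confirmed hit in the image check and inhibition above 20%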;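 as to inhibition: signal is fraction of cell area covered by stained E-selectin grains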;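 as to nuclei count: 100% = median nuclei count of all wells on the same plate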); conditions: HUVEC TNFalpha-induced E-selectin immunofluorescence imaging, at 2 µM; inhibition: stronger effect = higher value; nuclei count: measured here: cell number, toxicity
# [4] = Primary imaging screen for DUSP6 inhibitors that restore phospho-Erk in transfected HeLa cells, chemical complementation (AID 609;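 active = compounds giving at least 50% inhibition in the cell-based MKP-3 phosphatase rescue imaging test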;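 as to inhibition: phospho-Erk level distribution per well compared with pooled transfected vehicle control wells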); conditions: HeLa MKP-3 transfected, phospho-Erk imaging KS statistic, at 10 µM, cells stimulated with TPA for 15 min
# [5] = molecular target: Dual specificity protein phosphatase 6 (Homo sapiens) (UniProt Q16828); assay: as above; conditions: HeLa MKP-3 transfected, phospho-Erk imaging KS statistic; at 10 µM; stronger effect = higher value; cells stimulated with TPA for 15 min
# Chain of Dual specificity protein phosphatase 6 (Homo sapiens) (Q16828 whole entry, looked up): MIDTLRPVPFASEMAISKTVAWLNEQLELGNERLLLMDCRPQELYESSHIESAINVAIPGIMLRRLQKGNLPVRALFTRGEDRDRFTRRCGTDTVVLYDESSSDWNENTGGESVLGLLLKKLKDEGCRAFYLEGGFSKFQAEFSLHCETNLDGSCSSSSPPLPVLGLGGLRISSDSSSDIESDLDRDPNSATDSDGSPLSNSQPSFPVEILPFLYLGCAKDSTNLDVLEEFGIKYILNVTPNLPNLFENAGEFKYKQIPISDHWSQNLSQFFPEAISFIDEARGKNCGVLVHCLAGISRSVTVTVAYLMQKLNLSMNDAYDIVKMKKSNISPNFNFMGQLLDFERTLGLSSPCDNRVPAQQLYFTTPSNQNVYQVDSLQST
# [6] = molecular target: Voltage-gated potassium channel subunit beta-2 (Rattus norvegicus) (UniProt P62483); assay: inhibitors of rat Kvbeta2 reductase activity – biochemical, NADPH fluorescence, primary screen (AID 622;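 active = fluorescence slope higher than the sample average by over 3 SD, cut at about -0.22 in these data, passing the limit was not always enough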;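 also: slope of raw intensity against log time taken from 70 to 1610 s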); conditions: recombinant KvBeta, 4-cyanobenzaldehyde reduction, at 10 µM, stronger effect = higher value
# Chain of Voltage-gated potassium channel subunit beta-2 (Rattus norvegicus) (P62483 whole entry, looked up): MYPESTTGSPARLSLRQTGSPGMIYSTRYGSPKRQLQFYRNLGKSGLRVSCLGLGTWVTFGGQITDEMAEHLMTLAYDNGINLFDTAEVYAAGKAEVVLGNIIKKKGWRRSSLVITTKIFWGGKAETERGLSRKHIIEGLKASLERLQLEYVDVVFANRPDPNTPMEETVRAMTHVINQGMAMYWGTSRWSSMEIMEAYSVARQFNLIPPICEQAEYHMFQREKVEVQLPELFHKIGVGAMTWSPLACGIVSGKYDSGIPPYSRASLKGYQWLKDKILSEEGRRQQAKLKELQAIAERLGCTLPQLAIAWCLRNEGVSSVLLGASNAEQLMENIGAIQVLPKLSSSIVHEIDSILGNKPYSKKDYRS
# [7] = molecular target: Voltage-gated potassium channel subunit beta-2 (Rattus norvegicus) (UniProt P62483); assay: enhancers of rat Kvbeta2 NADPH turnover – biochemical, NADPH fluorescence, primary screen (AID 623;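 active = NADPH fluorescence slope more negative than the mean of all samples by about 3 SD, 99.7% confidence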;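 also: fluorescence intensity change per second fitted from 20 to 320 s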); conditions: Recombinant KvBeta, NADPH fluorescence decrease slope, 10 min; at 10 µM; stronger effect = lower value
# [8] = molecular target: Alpha-2C adrenergic receptor (Homo sapiens) (UniProt P18825); assay: compounds altering alpha2C-coupled GIRK flux – cell-based, HEK293 alpha2C/GIRK1/2, thallium flux, primary screen (AID 624;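 active = fluorescence slope after compound addition differing from the mean of all screened samples at 99.7% confidence, in either direction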;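 also: slope of fluorescence ratio to pre-addition baseline per second over 15 to 24 s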); conditions: thallium flux BTC fluorescence, at 10 µM, actives lie on both sides
# Chain of Alpha-2C adrenergic receptor (Homo sapiens) (P18825 whole entry, looked up): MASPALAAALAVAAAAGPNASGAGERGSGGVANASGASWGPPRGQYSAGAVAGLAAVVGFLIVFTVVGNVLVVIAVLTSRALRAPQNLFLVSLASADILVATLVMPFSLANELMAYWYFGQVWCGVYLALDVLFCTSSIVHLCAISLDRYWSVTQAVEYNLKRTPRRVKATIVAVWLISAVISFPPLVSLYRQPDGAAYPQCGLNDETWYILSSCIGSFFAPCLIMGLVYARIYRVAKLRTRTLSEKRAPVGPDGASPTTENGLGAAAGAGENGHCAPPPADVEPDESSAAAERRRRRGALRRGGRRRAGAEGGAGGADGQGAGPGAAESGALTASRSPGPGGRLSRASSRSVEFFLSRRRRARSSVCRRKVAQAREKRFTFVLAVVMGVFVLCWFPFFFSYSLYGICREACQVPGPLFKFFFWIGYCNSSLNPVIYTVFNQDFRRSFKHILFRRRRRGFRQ
# [9] = inhibitors of larval lipid processing in zebrafish, primary screen, whole organism, PED6 fluorescence, gall bladder and intestine (AID 686;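 active = a full or partial loss of lipid-probe fluorescence in the fish gall bladder, intestine or both, judged by eye; inactive = no fluorescence loss, or compound toxic to the fish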;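 also: larvae 5 to 7 days old with five fish per well; signal comes from phospholipase A2 cleavage of quenched PED6 carried via bile; overnight exposure to compound and PED6 before scoring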); conditions: Zebrafish larvae PED6 lipid processing, fluorescence scoring; screened at 20 µM (by protocol)
# [10] = loss of swimming-algae plug formation – whole organism, Chlamydomonas reinhardtii, WT vs cilia-less mutant, absorbance, 96-well, primary screen (AID 463189); conditions: Chlamydomonas reinhardtii gravitaxis, OD600 absorbance, 2 days; at 10 µM; stronger effect = higher value;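 also: 0% = wild type cc124 cells in DMSO and 100% = ciliumless bld1 mutant cells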
# [11] = blockers of RIG-like receptor reporter activation – cell-based, Sendai virus stimulus, luciferase, 10K MLSCN set, TLR/RLR signaling modifier project, primary screen (AID 602276;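 active = inhibition at or above 50% at 10 µM; inactive = inhibition below 50%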;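 also: firefly luciferase from ISG56 promoter only with Renilla not read in this screen; 0% = Sendai virus plus DMSO and 100% = medium plus DMSO without virus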); conditions: HEK293 RL24 IRF3 luciferase reporter, at 10 µM, stronger effect = higher value
# [12] = TLR3 IRF3 reporter activation blockers – cell-based, poly I:C stimulus, luciferase, 10K MLSCN set, primary screen (AID 602277;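 active = inhibition of the reporter signal at or above 50%; inactive = inhibition below 50%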); conditions: HEK293-TLR3 RL24 IRF3 luciferase reporter, at 10 µM, stronger effect = higher value
# [13] = measured here: cell density z-score
# [14] = measured here: nuclear c-Myc green intensity z-score
# [15] = measured here: nuclear pErk red intensity z-score, stronger effect = higher value
Structure (SMILES),cell count [1],inhibition [1],inhibition of aggregation [2],nuclei count [2],inhibition [3],nuclei count [3],"z-score [4, 13]","z-score [4, 14]","z-score [4, 15]",inhibition [5],fluorescence slope [6],NADPH fluorescence slope [7],slope [8],outcome [9],inhibition [10],inhibition [11],inhibition [12]
COC(=O)CCC(=O)CN,462,-0.2% (inactive),0.3% (inactive),95.2%,-32.6% (inactive),108%,-0.857,0.817,-0.467,14.6% (inactive),-0.446 (inactive),-6.5e-05 (inactive),0.00417 (inactive),inactive,-6.73% (inactive),5.54% (inactive),25.1% (inactive)
CC(=O)N=c1sc(S(N)(=O)=O)nn1C,541,-11.9% (inactive),7.8% (inactive),88.8%,-94% (inactive),104%,0.515,1.15,1.01,9.37% (inactive),-0.454 (inactive),-6.4e-05 (inactive),0.00535 (inactive),inactive,13.4% (inactive),4.97% (inactive),15.9% (inactive)
COc1cc(N2C(=O)CSC23C(=O)Nc2ccccc23)cc(OC)c1OC (configuration not stated),512,-13.1% (inactive),-13.9% (inactive),99.6%,-26.2% (inactive),105%,-0.126,-0.03,0.793,1.6e-07% (inactive),-0.342 (inactive),6.8e-06 (inactive),0.00524 (inactive),inactive,24.8% (inactive),2.33% (inactive),10.8% (inactive)
OCCN1CCN(CCCN2c3ccccc3Sc3ccc(Cl)cc32)CC1,705,-3% (inactive),-20.6% (inactive),109%,-112% (inactive),130%,-0.393,0.625,2.66,3.45% (inactive),-0.46 (inactive),-5.7e-05 (inactive),0.0036 (inactive),inactive,3.48% (inactive) and 164% (active),17.3% (inactive),40.7% (inactive)
CCCCOc1ccc(-c2nnc(N)s2)cc1,634,-17.7% (inactive),-7.4% (inactive),104%,-23.7% (inactive),146%,-0.283,0.709,0.136,-15% (inactive),-0.405 (inactive),-6.4e-05 (inactive),0.00759 (inactive),inactive,2.26% (inactive),-42.6% (inactive),-89.4% (inactive)
Fc1ccccc1-c1nc(NCCCN2CCOCC2)c2ccccc2n1,480,-0.7% (inactive),-2.8% (inactive),108%,-89.4% (inactive),130%,0.781,-1.18,-0.632,27.5% (inactive),-0.448 (inactive),-1.9e-05 (inactive),0.00649 (inactive),inactive,7.49% (inactive),-10.9% (inactive),-2.43% (inactive)
O=C1NC2c3ccccc3C(=O)N2c2c1cnn2-c1ccccc1 (configuration not stated),603,-7.1% (inactive),-11.1% (inactive),111%,-48.5% (inactive),146%,0.407,0.889,-0.995,7.83% (inactive),-0.425 (inactive),-1.7e-05 (inactive),0.00503 (inactive),inactive,14.6% (inactive),-6.19% (inactive),6.35% (inactive)
CC(CN1c2ccccc2Sc2ccccc21)N(C)C (configuration not stated),546,2.6% (inactive),6.8% (inactive),100%,-48.8% (inactive),109%,2,-0.736,0.272,-0.828% (inactive),-0.478 (inactive),-1.7e-05 (inactive),0.0061 (inactive),inactive,91.5% (active) and 139% (active),5.11% (inactive),31% (inactive)
CCN(CC)CCOC(=O)C1(C2CCCCC2)CCCCC1,520,-11.3% (inactive),17.1% (inactive),96%,-57.3% (inactive),118%,-0.235,-0.682,1.64,-6.41% (inactive),-0.494 (inactive),-5.1e-05 (inactive),0.00415 (inactive),inactive,-2.13% (inactive) and -31% (inactive),10.2% (inactive),38.4% (inactive)
Nc1nc(F)nc2c1ncn2[C@@H]1O[C@H](CO)[C@@H](O)[C@@H]1O,526,-6.8% (inactive),-1.5% (inactive),103%,5.4% (inactive),106%,-1.32,0.314,0.132,-2.46% (inactive),-0.491 (inactive),-3.9e-05 (inactive),0.00434 (inactive),inactive,-8.17% (inactive),2.74% (inactive),23.7% (inactive)
N=c1nc(N2CCCCC2)cc(N)n1O,660,0.9% (inactive),-1.2% (inactive),114%,-58.5% (inactive),138%,-0.689,-0.0187,0.315,25.7% (inactive),-0.46 (inactive),-6e-05 (inactive),0.00444 (inactive),inactive,1.56% (inactive) and -3.08% (inactive),9.96% (inactive),34.6% (inactive)
CN(C=C1C(=O)CC(C)(C)CC1=O)CCN1CCNCC1,624,-4.9% (inactive),-3.7% (inactive),97.1%,-43.7% (inactive),121%,-0.672,-0.802,1.89,-1.98% (inactive),-0.519 (inactive),-5.2e-05 (inactive),0.00485 (inactive),inactive,6.8% (inactive),14.6% (inactive),16.6% (inactive)
CCOc1nc(SCCOc2ccccc2)nc(N(C)C)n1,397,-7.1% (inactive),4.3% (inactive),54%,-68.5% (inactive),113%,0.798,-0.437,-0.913,22.8% (inactive),-0.395 (inactive),1.4e-05 (inactive),0.00398 (inactive),inactive,28.4% (inactive),0.0705% (inactive),-11.2% (inactive)
CC[N+](C)(CC)CCOC(=O)C(O)(c1ccccc1)C1CCCCC1 (configuration not stated),475,-3.8% (inactive),7.2% (inactive),95.4%,-15.1% (inactive),111%,-1.3,-0.403,0.0665,-4.44% (inactive),-0.515 (inactive),-2.6e-05 (inactive),0.00498 (inactive),inactive,-14% (inactive),2.1% (inactive),24.6% (inactive)
CCCc1c(OCCCCc2nn[nH]n2)ccc(C(C)=O)c1O,599,-11.6% (inactive),-9.3% (inactive),95.3%,-37.8% (inactive),129%,0.961,0.408,-0.601,9.37% (inactive),-0.458 (inactive),-4e-05 (inactive),0.00468 (inactive),inactive,-12.8% (inactive),15.4% (inactive),34.3% (inactive)
CO[C@H]1C[C@@H]2CC[C@@H](C)[C@@](O)(O2)C(=O)C(=O)N2CCCC[C@H]2C(=O)O[C@H]([C@H](C)C[C@@H]2CC[C@@H](O)[C@H](OC)C2)CC(=O)[C@H](C)C=C(C)[C@@H](O)[C@@H](OC)C(=O)[C@H](C)C[C@H](C)C=CC=CC=C1C,629,-23.5% (inactive),3.4% (inactive),97%,-63% (inactive),106%,0.947,0.453,0.871,19.2% (inactive),-0.462 (inactive),-3.4e-05 (inactive),0.00536 (inactive),inactive,44.3% (inactive),21.8% (inactive),43.8% (inactive)
Cn1cc(NC(=O)c2cc(NC(=O)c3cc(NC=O)cn3C)cn2C)cc1C(=O)NCCC(=N)N,571,-3.6% (inactive),-13.8% (inactive),96.4%,-15.4% (inactive),95.1%,-1.3,0.0863,-0.177,-0.493% (inactive),-0.499 (inactive),-3.2e-05 (inactive),0.00517 (inactive),inactive,-16.5% (inactive),19.8% (inactive),37.3% (inactive)
CCCCN1C[C@H](O)[C@@H](O)[C@H](O)[C@H]1CO,594,-9.5% (inactive),-4.6% (inactive),109%,-34.3% (inactive),129%,0.947,-0.313,0.0804,15.3% (inactive),-0.473 (inactive),1.5e-05 (inactive),0.00474 (inactive),inactive,22.3% (inactive),14% (inactive),19.6% (inactive)
CCOC(=O)N1CCN(C(=O)c2cn(CC)c3cc(N4CCN(C)CC4)c(F)cc3c2=O)CC1,544,2.6% (inactive),15.1% (inactive),96%,-20.9% (inactive),121%,0.456,0.816,-1.34,-7.28% (inactive),-0.267 (inactive),1.3e-05 (inactive),0.00518 (inactive),inactive,15.7% (inactive),21.5% (inactive),21.4% (inactive)
CN(C)c1ccc(O)c2c1CC1CC3[C@@H](N(C)C)C(=O)C(C(N)=O)=C(O)[C@]3(O)C(=O)C1=C2O (some centres not stated),516,-12.2% (inactive),71.3% (active),103%,-55.7% (inactive),131%,0.362,0.874,0.268,1.48% (inactive),-0.51 (inactive),-5e-06 (inactive),0.00461 (inactive),inactive,82.6% (active),17.8% (inactive),26.1% (inactive)
CCOC(=O)C1CCN(c2nc3ccccc3nc2C(C#N)C(=O)OC(C)C)CC1 (configuration not stated),520,-11.5% (inactive),-208% (inactive),104%,-90.1% (inactive),128%,-0.0557,0.253,-0.0521,-4.27% (inactive),-0.341 (inactive),-2.3e-08 (inactive),0.00139 (inactive),inactive,9.67% (inactive),-15.8% (inactive),-37.7% (inactive)
